Measurements as given in PubChem BioAssay (Tox21).
Where “and” joins values, the source holds several entries; their conditions need not be identical. Equal entries are not always repeated. Inconclusive results are not listed. Entries that show only a call come without a potency. Some structures have more than one record in an assay (separate samples or runs), and their calls can disagree. Calls of active or inactive are those of the source. Unless noted, calls come from the whole dose curve; as a rule, active = well fitted curve in the direction sought with a large enough effect in the repeat runs; inconclusive = weak or mixed curves; inactive = no such curve, though single readings can be large; an effect the other way counts as inactive or inconclusive.

Columns and labels:
[1] = qHTS assay to identify small molecule agonists of the hypoxia (HIF-1) signaling pathway - cell viability counter screen (AID 1224844; calls by dose curve; note: nearly all actives have a fitted effect of over 50% in size; note: potency is the fitted concentration of half-maximal effect)
How it was run: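 Cells (HRE-bla ME-180, 2,000 per well) sat 5 hrs at 37C, got compound for 17 hrs, were read for CCF4-AM FRET, and were finally lysed with CellTiter-Glo for a 30 min room-temperature luminescence read.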

[2] = qHTS assay to identify small molecule agonists of H2AX (AID 1224845; active = well fitted activation curve with a large enough effect in the signal ratio in the repeat runs, not every such curve was filed as active; the % refers to the signal ratio; note: potency is the fitted concentration of half-maximal effect)
How it was run: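 Wild-type CHO-K1 cells, plated overnight, exposed 3hr at 37C to 15 concentrations (0.76% DMSO final). Lysed, then HTRF anti-pH2AX (S139) cryptate and anti-H2AX-d2 antibodies, 24 hr room temperature; 665/620 nm emission read.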

[3] = qHTS assay to identify small molecule agonists of the hypoxia (HIF-1) signaling pathway (AID 1224846; active = well fitted activation curve with a large enough effect in the signal ratio in the repeat runs, not every such curve was filed as active; the % refers to the signal ratio)
How it was run: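 A low-serum medium (0.5% dialyzed FBS) holding 2,000 HRE-bla ME-180 cells per well is preincubated for 5 hrs, dosed with compounds by pintool, and kept a further 17 hrs at 37C, 5% CO2 before CCF4-AM FRET detection of beta-lactamase.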

[4] = qHTS RealTime-Glo MT Cell Viability Assay in HepG2 cells - 24 hour (AID 1224867); note: nearly all actives have a fitted effect of over 50% in size
How it was run: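 Luminescence read-out: viable HepG2 cells reduce a prosubstrate to a NanoLuc substrate, giving a signal proportional to live cell number. Reads taken at 0, 8, 16, 24, 32 and 40 h of compound exposure at 37 C.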

[5] = qHTS RealTime-Glo MT Cell Viability Assay in HEK293 cells - 32 hour (AID 1224868); note: nearly all actives have a fitted effect of over 50% in size; note: potency is the fitted concentration of half-maximal effect
How it was run: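 Nonlytic real-time viability readout: viable cells convert prosubstrate to NanoLuc substrate, giving luminescence proportional to live cell number. HEK293, 600 cells/well, compound added after 5 h, continuous culture at 37 C.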

[6] = A CellTox Green Cytotoxicity Assay to monitor cytotoxicity in HEK293 cells - 0 hour (AID 1224869); note: nearly all actives have a fitted effect of over 50% in size; note: potency is the fitted concentration of half-maximal effect
How it was run: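 Fluorescence intensity, read at 0, 8, 16, 24, 32 and 40 h of compound treatment, reflected dye binding to DNA of dead HEK293 cells; compounds (23 nL, DMSO) were added 5 h after plating cells with reagent.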

[7] = qHTS assay to identify small molecule antagonists of the estrogen related receptor (ERR) signaling pathway from Tox21 library (AID 1224848); note: nearly all actives have a fitted effect of over 50% in size; note: potency is the fitted concentration of half-maximal effect
How it was run: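 Luminescent reporter read-out (ONE-Glo) from NTP's ERR cell line after 18 h treatment at 37 C with DMSO-dissolved Tox21 compounds; cells pre-plated 6 h beforehand at 2,000 per well.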

[8] = qHTS assay to identify small molecule agonists of the estrogen related receptor (ERR) signaling pathway from Tox21 library (AID 1224849; calls by dose curve; note: nearly all actives have a fitted effect of over 15% in size); settings: ERR reporter cell line, ONE-Glo luciferase, 18 h
How it was run: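 Screening used an NTP-provided ERR luciferase cell line. Compounds in DMSO were added 6 h after seeding and left 18 h at 37 C before a 30 min ONE-Glo step and luminescence reading.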

[9] = qHTS assay to identify small molecule agonists of H2AX - cell viability counter screen (AID 1224847; calls by dose curve; note: nearly all actives have a fitted effect of over 30% in size; note: potency is the fitted concentration of half-maximal effect)
How it was run: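 Counter-screen for viability: CellTiter-Glo ATP luminescence read after 3 h compound treatment (15-point titration, 0.76% DMSO final) of CHO-K1 cells at 37C, with 30 min room-temperature reagent incubation.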

Structure (SMILES) | Potency [1] | Potency [2] | outcome [3] | outcome [4] | Potency [5] | Potency [6] | Potency [7] | activity change, positive = activation ([8]; at 92.4 µM (top of the series)) | Potency [9] | activity change, positive = activation ([8]; at 42.5 µM (top of the series))
CC[N+](=O)[O-] | inactive | inactive | inactive | inactive | inactive | inactive | – | – | – | –
CC(=O)C1CCOC1=O (stereo not given) | inactive | inactive | inactive | inactive | inactive | inactive | – | – | – | –
NNc1ccccc1 | inactive | inactive | inactive | inactive | inactive | inactive | – | – | – | –
Cl[C@H]1OCCO[C@@H]1Cl | inactive | inactive | inactive | inactive | inactive | inactive | inactive | -1.08% (inactive) and -4.01% (inactive) | – | –
O=S(=O)(O)OOS(=O)(=O)O | inactive | inactive | inactive | inactive | inactive | inactive | – | – | inactive | –
CCOc1ccc(N)cc1 | inactive | inactive | inactive | inactive | inactive | inactive | – | -23.9% (inactive) and -14.2% (inactive) | inactive | –
Cc1cccc(C)c1NC(=O)CN1CCCC1=O | inactive | inactive | inactive | inactive | inactive | inactive | – | – | inactive | –
OC[C@@H](O)[C@H]1O[C@@H]2O[C@H](C(Cl)(Cl)Cl)O[C@@H]2[C@H]1O | inactive | inactive | inactive | inactive | inactive | inactive | inactive | 4.33% (inactive) and 6.3% (inactive) | inactive | –
Nc1cccc(Cl)c1 | inactive | inactive | inactive | inactive | inactive and 21.9 µM (active) | inactive | inactive | 7.3% (inactive) and -16.4% (inactive) | inactive | –
CNC(=O)O/N=C/C(C)(C)S(C)=O (stereo not given) | inactive | inactive | inactive | inactive | inactive | inactive | – | – | – | –
N#CN=C(N)N | inactive | inactive | inactive | inactive | inactive | inactive | – | – | – | –
Cl/C=C/Cl | inactive | inactive | inactive | inactive | inactive | inactive | – | – | inactive | –
Nc1ncc([N+](=O)[O-])s1 | inactive | inactive | inactive | inactive | inactive | inactive | inactive | 2.32% (inactive) and 6.46% (inactive) | – | –
ClC(Cl)c1ccccc1 | inactive | inactive | inactive | inactive | inactive | inactive | inactive | 8.64% (inactive) and 1.48% (inactive) | – | –
CC(C)(C)C(=O)CCl | inactive | inactive | inactive | inactive | inactive | inactive | inactive | 2.78% (inactive) and 6.55% (inactive) | – | –
O=[N+]([O-])c1cc([As](=O)(O)O)ccc1O | inactive | inactive | inactive | inactive | inactive | inactive | inactive | -21.2% (inactive) and 4.02% (inactive) | – | -1.93% (inactive)
COS(=O)(=O)OC | inactive | inactive | inactive | inactive | inactive | inactive | – | – | inactive | –
O=C(O)C(Br)Br | inactive | inactive | inactive | inactive | inactive | inactive | – | – | – | –
Cc1ccc(N=C=O)cc1N=C=O | 24.5 µM (active) and inactive | – | inactive | inactive | inactive | inactive | inactive | 1.23% (inactive) and -0.244% (inactive) and 4.95% (inactive) | inactive | –
CC(C)c1cccc(C(C)C)c1O | inactive | inactive | – | inactive | inactive | inactive and 38.9 µM (active) | inactive | -9.76% (inactive) and -27.6% (inactive) | 50.5 µM (active) and inactive | -0.995% (inactive)
Cc1cccc(N)c1 | inactive | – | – | inactive | inactive | inactive | inactive | 7.86% (inactive) and 1.47% (inactive) and 12% (inactive) | inactive | –
CNC(=O)O/N=C/C(C)(C)S(C)(=O)=O | inactive | – | inactive | inactive | inactive | inactive | – | – | inactive | –
O=[N+]([O-])c1ccc(Cl)c(Cl)c1 | inactive | – | inactive | inactive | inactive | inactive | inactive | -0.469% (inactive) and -6.92% (inactive) | inactive | –
OCC(O)CCl (stereo not given) | inactive | – | inactive | inactive | inactive | inactive | – | – | – | –
CC12CC1(C)C(=O)N(c1cc(Cl)cc(Cl)c1)C2=O (stereo not given) | inactive | – | inactive | inactive | inactive | inactive | – | – | – | –

Structure (SMILES) | Potency [1] | Potency [2] | outcome [3] | outcome [4] | Potency [5] | Potency [6] | Potency [7] | activity change, positive = activation ([8]; at 92.4 µM (top of the series)) | Potency [9] | activity change, positive = activation ([8]; at 42.5 µM (top of the series))
N#Cc1ccccn1 | inactive | – | inactive | inactive | inactive | inactive | – | – | inactive | –
O=C(O)Cc1ccccc1 | inactive | – | inactive | inactive | inactive | inactive | inactive | -3.48% (inactive) | inactive | -0.0869% (inactive)
CCCCCCCCCCCCCCCCCC(=O)O | inactive | – | inactive | inactive | inactive | inactive | – | – | – | –
C=CC(=O)OCC(CC)CCCC (stereo not given) | inactive | – | inactive | inactive | inactive | inactive | inactive | 0.98% (inactive) and -12% (inactive) | – | –
C[C@]12CC[C@H](O)CC1=CC[C@@H]1[C@@H]2CC[C@]2(C)C(=O)CC[C@@H]12 | inactive | – | – | inactive | inactive | inactive | – | – | 89.8 µM (active) and inactive | –
CNC(=O)O/N=C/C(C)(C)SC | inactive | – | inactive | inactive | inactive | inactive | inactive | 5.2% (inactive) and 5.41% (inactive) | inactive | –
CNC(=O)O/N=C(\SC)C(=O)N(C)C | inactive | – | inactive | inactive | inactive | inactive | inactive | – | – | –
COP(=S)(OC)Oc1ccc(SC)c(C)c1 | inactive | – | inactive | inactive | inactive | inactive | – | – | – | –
CN(C)C(=O)C(c1ccccc1)c1ccccc1 | inactive | – | inactive | inactive | inactive | inactive | – | – | inactive | –
OCc1ccco1 | inactive | – | inactive | inactive | inactive | inactive | inactive | 4.84% (inactive) | inactive | –
CN(C)CCC#N | inactive | – | inactive | inactive | inactive | inactive | – | – | inactive | –
Cc1cccc(C)c1N | inactive | – | inactive | inactive | inactive | inactive | – | – | inactive | –
O=C(O)CCCc1ccc(N(CCCl)CCCl)cc1 | inactive | 56.9 µM (active) | inactive | inactive | – | inactive | – | – | – | –
CCCOC(=O)c1ccccc1C(=O)OCCC | inactive | – | inactive | inactive | inactive | inactive | – | – | inactive | –
COC(=O)Nc1cccc(OC(=O)Nc2cccc(C)c2)c1 | inactive | – | inactive | inactive | inactive | inactive | inactive | 26.6% (active) and 34.9% (active) | – | –
Nc1nc(N)nc(NC2CC2)n1 | inactive | – | inactive | inactive | inactive | inactive | inactive | -4.5% (inactive) and 0.923% (inactive) | inactive | 7.96% (inactive)
[N-]=[N+]=CC(=O)OC[C@H](N)C(=O)O | inactive | inactive | – | inactive | inactive | 38.9 µM (active) and inactive | inactive | 5.95% (inactive) | – | 3.09% (inactive)
CCOP(=S)(OCC)Oc1cc(C)nc(C(C)C)n1 | inactive | – | inactive | inactive | inactive | inactive | – | – | inactive | –
O=C(O)C1C(C(=O)O)C2(Cl)C(Cl)=C(Cl)C1(Cl)C2(Cl)Cl (stereo not given) | inactive | inactive | – | inactive | inactive | inactive | – | – | inactive | –
COc1cc(-c2ccc(N)c(OC)c2)ccc1N | inactive | – | inactive | inactive | inactive and 37.1 µM (active) | inactive | inactive and 46.3 µM (active) | – | – | –
Clc1cnc(Oc2ccc(Oc3ncc(Cl)cc3Cl)cc2)c(Cl)c1 | inactive | inactive | – | inactive | inactive | inactive | – | – | – | –
CNc1cnn(-c2cccc(C(F)(F)F)c2)c(=O)c1Cl | inactive | – | inactive | inactive | inactive | inactive | – | – | inactive | –
Cc1cc(Cl)ccc1OC(C)C(=O)O (stereo not given) | inactive | – | inactive | inactive | inactive | inactive | – | – | – | –
N#Cc1cccc(C#N)c1 | inactive | – | inactive | inactive | inactive | inactive | – | – | – | –
